NPC1 prom act: activates the NPC1 promoter; Potency, µM (titrated, usually from 9.22 µM), for inactives: at the highest dose activation, actives largely listed as activators; Huh7 NPC1 promoter luciferase reporter, 24 h; actives 2.4% (n = 320,000); further: % of control where 0% means no effect; nearly all actives have a fitted effect of over 60% in size
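Huh7 cells stably carrying NPC1 promoter–luciferase, plated in Opti-MEM with 10% FBS for 2 h, were exposed to compound in DMSO for 24 h at 37 °C; luciferase reagent was added for 10 min and luminescence read.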
ELG1 genotoxic: inducers of genotoxicity in HEK293T ELG1-luciferase cells. HEK293T ELG1-luciferase reporter, luminescence, 16 h. Potency, µM (highest dose often 46 µM), without a hit: top-dose activity change, positive = activation, hits mostly activators. AID 504466. actives 1.3% (n = 330,000); further: % of control where 0% means no effect; nearly all actives have a fitted effect of over 60% in size
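ELG1-luciferase HEK293T cells, 2,000/well; compound pinned in; 16 hr, 37 °C, 5% CO2; ONE-Glo, 30 min RT; luminescence on CCD imager.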
SMN2 splice up: SMN2 splice variant enhancement | HEK293 SMN2-luciferase splicing reporter, luminescence, 30-36 h | Potency, µM (doses to about 46.1 µM), without a hit: at the top dose activity change, positive = activation, usual class: activators | actives 2.8% (n = 210,000) | AID 1458; further: % of control where 0% means no effect; nearly all actives have a fitted effect of over 55% in size
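HEK293 cells carry an SMN2 minigene-luciferase reporter in which exon 7 inclusion puts luciferase in frame. Cells were seeded at 2000 cells/well, attached for 10-12 hours, then exposed to compounds for 30-36 hours at 37C before ONE-Glo luminescence.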
ELG1 DNA repair: ELG1-dependent DNA repair inhibition; AID 504467; Potency, µM (highest dose often 46.1 µM), without a hit: at the top dose activity change, negative = inhibition, actives largely listed as inhibitors; HEK293T ELG1-luciferase reporter, luminescence, 16 h; DNA damage induced by 5-fluorouridine; actives 2.3% (n = 330,000); further: on the % scale 0 is the no-effect control and ±100 the full control effect; nearly all actives have a fitted effect of over 55% in size
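Cells (2,000 per well) received 5-fluorouridine plus test compound or DMSO and were incubated 16 hr at 37 °C, 5% CO2. Luciferase activity was read by luminescence 30 min after ONE-Glo addition; signal suppression marked inhibition of damage-induced ELG1 function.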
Rab9 prom act: activators of Rab9 promoter; Huh7 Rab9 promoter-luciferase reporter, luminescence, 24 h; Potency, µM (top dose mostly 9.22 µM), without a hit: at the top dose activation, negative = inhibition, hits mostly activators; actives 2.8% (n = 320,000); further: % of control where 0% means no effect; nearly all actives have a fitted effect of over 60% in size
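Cell-based reporter: Huh7 stable for Rab9 promoter-driven luciferase, plated in reduced-serum medium with 10% FBS at 1500 cells/well, compound-treated 24 h at 37 °C, luminescence read after 10 min reagent.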
FLuc counter: inhibits or activates purified firefly luciferase, miR-21 counter-screen; Potency, µM (titrated, usually from 57.5 µM), for inactives: at the top dose activity change, negative = inhibition, actives largely listed as inhibitors; actives 6.9% (n = 360,000); purified FLuc, Km substrates, luminescence inhibition;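 further: plate controls were vehicle for no effect and reference inhibitor for full effect; nearly all actives have a fitted effect of over 55% in size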
Target sequence (P08659 whole entry, looked up): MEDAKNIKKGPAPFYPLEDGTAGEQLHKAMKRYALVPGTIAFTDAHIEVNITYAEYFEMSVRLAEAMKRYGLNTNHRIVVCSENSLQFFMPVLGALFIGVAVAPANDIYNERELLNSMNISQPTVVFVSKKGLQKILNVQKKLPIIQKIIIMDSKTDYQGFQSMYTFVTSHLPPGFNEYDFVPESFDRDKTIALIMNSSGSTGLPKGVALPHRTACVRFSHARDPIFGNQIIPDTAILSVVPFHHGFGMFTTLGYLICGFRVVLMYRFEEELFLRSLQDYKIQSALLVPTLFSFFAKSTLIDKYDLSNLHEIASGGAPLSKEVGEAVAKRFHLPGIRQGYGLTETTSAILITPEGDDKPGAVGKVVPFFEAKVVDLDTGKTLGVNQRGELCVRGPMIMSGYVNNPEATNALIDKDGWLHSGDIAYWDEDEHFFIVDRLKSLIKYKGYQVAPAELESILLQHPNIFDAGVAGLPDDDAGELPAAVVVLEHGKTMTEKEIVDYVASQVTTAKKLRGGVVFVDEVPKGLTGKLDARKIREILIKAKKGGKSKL
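Biochemical qHTS of compounds, final roughly 60 µM downward over six points, against 10 nM purified firefly luciferase using Km concentrations of substrates (10 uM D-luciferin, 10 uM ATP) in Tris acetate pH 7.5 buffer; luminescence output.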
The depositor's hits bear a star; ? = inconclusive; / = no result shown; [ ] = remark or other dose. Shown are actives, neighbours in structure and some others; about 9.3% of the full set was active somewhere. The call rests on the fitted dose curve; in most records, active means well fitted curve in the direction sought with a large enough effect; inconclusive means small, poorly fitted or top-dose-only effect, or another doubt; inactive means no such curve, though single readings can be large; an effect the other way counts as inactive or inconclusive. Potency means the concentration at half of the fitted maximal effect.

SMILES	NPC1 prom act	ELG1 genotoxic	SMN2 splice up	ELG1 DNA repair	Rab9 prom act	FLuc counter
O=C(Nc1ccc2c(c1)OCO2)c1ccc(N2CCCC2)c([N+](=O)[O-])c1	13.7%	3.1%	24.4%	?	-1.3%	19µM*
Cc1cccc(N2CCN(C(=O)c3ccc4nc(N5CCCCC5)sc4c3)CC2)c1C	-4.5%	-4.1%	/	23.1µM*	-5.7%	-15.5%
CCOC(=O)C1=C(Cc2ccc(OC)cc2)C(=O)c2ccccc2C1=O	-13.7%	27.9%	-26.4%	7.0%	0.9%	10.7µM*
O=C(CN1C(=O)C2CC=CCC2C1=O)OCC(=O)c1ccc(Cl)c([N+](=O)[O-])c1 (centres undefined)	-2.0%	-3.2%	/	13.4%	27.8%	3.6%
O=C(Cc1ccccc1)Nc1cc(C(=O)c2ccccc2)ccc1N1CCOCC1	1.4%	-6.0%	-16.6%	25.9µM*	-4.4%	1.5%
c1ccc(SCc2nc3ccccc3s2)nc1	3.55µM*	?	/	?	1.26µM*	4.78µM*
CC1CN(C(=O)Nc2ccc(C(=O)NCc3cccc(F)c3)cc2)c2ccccc2S1 (centres undefined)	/	/	0.4%	/	/	1.1%
CCc1ccc(-c2nc(CN3CCC(C(=O)NCCc4ccc(Cl)cc4)CC3)c(C)o2)cc1	/	/	8.6%	/	/	4.9%
COc1ccc(CNC(=O)Cc2c(C)c3ccc(O)cc3oc2=O)cc1	/	/	-1.4%	/	/	7.57µM*
CC#CCN1c2ccccc2[C@]23C[C@@H](C(=O)OC)N(S(=O)(=O)c4cccs4)C2=NC(C(=O)OC)=C(C(=O)OC)[C@H]13	/	/	5.7%[9.22 µM]	/	/	/
Cc1ccc(N(C)S(=O)(=O)c2cccc(C(=O)OCC(=O)c3c(N)n(C)c(=O)n(C)c3=O)c2)cc1	/	-10.7%	/	16.4µM*	/	/
O=C(NNC(=S)NC1CCCCC1)c1ccc2c(c1)OCO2	?	5.4%	5.62µM*	?	1µM*	?
N/C(=N\OC(=O)Nc1ccccc1)c1ncc(C(F)(F)F)cc1Cl	23.9%	23.1µM*	54.6%	?	?	12µM*
Cc1cc(C(=O)COC(=O)c2ccc[nH]c2=O)c(C)n1C1CC1	?	?	?	?	3.55µM*	4.78µM*
CC1CCCN(C(=O)C2(NC(=O)Nc3cccc(F)c3)CCCCC2)C1 (centres undefined)	-0.1%	-0.9%	-10.3%	-2.5%	1.1%	1.5%
NC(=O)c1ccsc1NC(=O)c1cc(=O)c2ccccc2o1	?	?	10µM*	?	1.78µM*	2.69µM*
COc1cc(/C=N/Nc2ccccc2)ccc1O	4.2%	?	/	12.8%	-0.5%	15.1µM*
Cc1cccc(C)c1OCc1cc(C(=O)N2CCCCCCC2)no1	15.1%	3.6%	/	?	22.7%	?
CC(=O)Nc1sc(N/N=C\c2ccc(O)cc2)nc1-c1cccs1	10.8%	?	/	?	22.1%	12µM*
CCOc1ccc(NS(=O)(=O)c2ccc(C(=O)N(C)Cc3cccc(OC)c3OC)cc2)cc1	2.1%	-12.2%	/	16.4µM*	-7.8%	-0.6%
CN(C)/C(=N\S(=O)(=O)c1ccccc1)c1ccccc1	1.7%	5.7%	/	-1.0%	0.4%	0.0%
COc1ccccc1NC(=O)c1cc(-c2cc(OC)c(OC)c(OC)c2)nc2ccccc12	-2.2%	-2.3%	/	?	-3.6%	-1.6%
CCOc1ccc(CCNC(=O)c2cn(CC)c3ccc(S(=O)(=O)N4CCCCCC4)cc3c2=O)cc1OCC	/	/	11.9%	/	/	-8.6%
COc1ccc(OCc2cc(C(=O)N3CCSCC3)no2)c(Cl)c1	2.82µM*	?	/	?	2.82µM*	10.7µM*
COC(c1ccccc1)c1nnc(CCC(=O)N(C)Cc2cccc(-n3cccn3)c2)o1 (centres undefined)	4.4%	?	/	?	?	15.1µM*
COc1ccccc1C(=O)Nc1nc(-c2cccs2)c(NC(C)=O)s1	19.4%	9.2µM*	?	?	?	0.757µM*
Cc1cccc(-c2nnc(SCCC(=O)N3CCOCC3)o2)c1	5.5%	5.1%	-1.9%	?	-2.1%	?
CCc1ccc(-c2nc(CN3CCC(C(=O)N4CCN(c5ccccc5)CC4)CC3)c(C)o2)cc1	-4.6%	-2.2%	-27.7%	?	-4.7%	?

Compound activity as filed in PubChem BioAssay.
